Records with an inconclusive call do not appear. Unmarked numbers belong to inactive results. Activity calls are given as the source filed them. Unless noted, calls come from the whole dose curve; as a rule, active = well fitted curve in the direction sought with a large enough effect in the repeat runs; inconclusive = weak or mixed curves; inactive = no such curve, though single readings can be large; an effect the other way counts as inactive or inconclusive.

Assay [1] is described as follows: qHTS assay to identify aromatase inhibitors - cell viability counter screen (AID 743084).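 Note: cells stimulated with testosterone during compound exposure; nearly all actives have a fitted effect of over 55% in size.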 Note: potency is the fitted concentration of half-maximal effect. Background: Quantitative high-throughput screening tests each substance at several concentrations.
The target in assay [2] is Aryl hydrocarbon receptor (Homo sapiens) (UniProt P35869). As to the kind of experiment: qHTS assay to identify small molecule that activate the aryl hydrocarbon receptor (AhR) signaling pathway (AID 743085).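 For activation: HG2L7.5c1 human HepG2 liver cells with stably integrated DRE-driven firefly reporter; series mostly up to about 70 µM.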 Note: nearly all actives have a fitted effect of over 15% in size. Note: potency is the fitted concentration of half-maximal effect. The method, boiled down: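 A multiplexed format paired cell viability (CellTiter-Fluor fluorescence) with AhR-dependent luciferase output (ONE-Glo luminescence) in the same wells of HepG2 DRE-luc cells after 24 h compound exposure at 37C.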

A short description of assay [3]: qHTS assay to identify small molecule that activate the aryl hydrocarbon receptor (AhR) signaling pathway - cell viability counter screen (AID 743086).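 For viability change, negative = cytotoxic: HepG2 liver cells carrying the AhR DRE luciferase reporter; series mostly up to about 70 µM.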 Note: nearly all actives have a fitted effect of over 45% in size. Note: potency is the fitted concentration of half-maximal effect. The method, boiled down:
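HepG2-AhR-luc (HG2L7.5c1) cells, 4000/well, were preincubated 5 h at 37C, exposed to compound in qHTS format for 24 hr at 37C, then given CellTiter-Fluor for 30 min; viability was read as fluorescence in the reporter wells.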

In assay [4] the target is Peroxisome proliferator-activated receptor gamma (Homo sapiens) (UniProt P37231). As to the kind of experiment: qHTS assay to identify small molecule agonists of the peroxisome proliferator-activated receptor gamma (PPARg) signaling pathway (AID 743094; active = well fitted activation curve with a large enough effect in the signal ratio in the repeat runs, not every such curve was filed as active; the % refers to the signal ratio). The method, boiled down: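 Beta-lactamase FRET fluorescence was the read-out after a 1 h room-temperature substrate step, following 17 h compound treatment at 37C of HEK293H cells expressing a UAS-driven bla reporter responsive to PPARg.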

Assay [5] can be described thus: qHTS assay for small molecule agonists of the antioxidant response element (ARE) signaling pathway (AID 743202; active = well fitted activation curve with a large enough effect in the signal ratio in the repeat runs, not every such curve was filed as active; the % refers to the signal ratio). The method, boiled down:
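Compounds delivered in DMSO to ARE-bla HepG2 cells (2,000 cells/well, pre-incubated 5 h) and left 16 h at 37 C. LiveBLAzer B/G FRET substrate then added for 2 h at RT before fluorescence reading.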

Assay [6] in a line: qHTS assay for small molecule agonists of the antioxidant response element (ARE) signaling pathway - cell viability counter screen (AID 743203; calls by dose curve; note: nearly all actives have a fitted effect of over 55% in size). The method, boiled down:
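HepG2 cells carrying ARE-driven beta-lactamase; 2,000 cells/well; 5 hrs plating; compound pinned from DMSO; 16 hrs 37C/5% CO2; CellTiter-Glo added; 30 min RT; luminescence.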

Assay [7] is described as follows: qHTS assay for small molecule activators of the heat shock response signaling pathway - cell viability counter screen (AID 743209). Note: nearly all actives have a fitted effect of over 50% in size. The method, boiled down: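 Luminescence from CellTiter-Glo, added after the beta-lactamase FRET read, gave the viability signal. Cells were HSE-bla HeLa treated with DMSO-dissolved compounds for 5 h at 37 C following overnight plating.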

Assay [8] can be described thus: qHTS assay for small molecule activators of the heat shock response signaling pathway (AID 743210; active = well fitted activation curve with a large enough effect in the signal ratio in the repeat runs, with a control signal flat, not every such curve was filed as active; the % refers to the signal ratio;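 note: HeLa cells with beta-lactamase reporter driven by heat shock elements; series mostly up to about 63 µM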). The method in brief:
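Reporter gene assay: HeLa cells stably bearing an HSE-bla construct, compound treatment 5 h at 37 C, LiveBLAzer substrate 2.5 h at RT, fluorescence intensity.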

Assay [9] is described as follows: qHTS assay to identify small molecule agonists of the peroxisome proliferator-activated receptor delta (PPARd) signaling pathway - cell viability counter screen (AID 743211). Note: nearly all actives have a fitted effect of over 55% in size. The method in brief:
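Tox21 library compounds, delivered in DMSO, were incubated 17 h with PPARd-bla HEK293H cells; cytotoxicity was taken from CellTiter-Glo luminescence read 30 min after reagent addition.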

The target in assay [10] is Peroxisome proliferator-activated receptor delta (Homo sapiens) (UniProt Q03181). As to the kind of experiment: qHTS assay to identify small molecule agonists of the peroxisome proliferator-activated receptor delta (PPARd) signaling pathway (AID 743212; calls by dose curve). The method, boiled down:
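A PPARd-bla HEK293H line with beta-lactamase under an Upstream Activator Sequence is treated with compounds at 37 C. Substrate loading for 2 h at room temperature precedes the fluorescence measurement.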

Assay [11] in a line: qHTS assay to identify small molecule antagonists of the peroxisome proliferator-activated receptor delta (PPARd) signaling pathway - cell viability counter screen (AID 743213). Note: nearly all actives have a fitted effect of over 50% in size. The method, boiled down:
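Cytotoxicity counter screen: CellTiter-Glo luminescence read 30 min after addition, in the same wells as the reporter assay. There, PPARd UAS-bla HEK293H cells (3000/well) were treated 17 h at 37 C with compound and 300 nM L165041.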

Assay [12] addresses Peroxisome proliferator-activated receptor delta (Homo sapiens) (UniProt Q03181). As to the kind of experiment: qHTS assay to identify small molecule antagonists of the peroxisome proliferator-activated receptor delta (PPARd) signaling pathway (AID 743215; active = well fitted inhibition curve with a large enough effect in the signal ratio in the repeat runs, not every such curve was filed as active; the % refers to the signal ratio;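 note: cells stimulated with agonist L165041 at 300 nM final during compound exposure; series mostly up to about 62 µM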). The method in brief:
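Read-out is beta-lactamase FRET fluorescence, measured 2 h after substrate addition at room temperature. Beforehand, UAS-bla HEK293H cells carrying the PPARd reporter were exposed to compounds with L165041 at 300 nM final for 17 h at 37 C.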

Assay [13] concerns the target Bile acid receptor (Homo sapiens) (UniProt Q96RI1). As to the kind of experiment: qHTS assay to identify small molecule antagonists of the farnesoid-X-receptor (FXR) signaling pathway (AID 743217; active = well fitted inhibition curve with a large enough effect in the signal ratio in the repeat runs, not every such curve was filed as active; the % refers to the signal ratio). The method, boiled down:
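HEK 293T FXR-UAS-bla, 5000 cells/well; compound + CDCA 50 uM final; 16 h, 37 °C; B/G FRET substrate 2 h RT; fluorescence.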

Assay [14] can be described thus: qHTS assay to identify small molecule agonists of the farnesoid-X-receptor (FXR) signaling pathway - cell viability counter screen (AID 743218). Note: nearly all actives have a fitted effect of over 45% in size. The method, boiled down: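 HEK 293T FXR-bla cells; 5 h pre-incubation, 16 h compound exposure at 37 C; LiveBLAzer substrate 2 h RT, then CellTiter-Glo 30 min RT, luminescence.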
In assay [15] the target is Vitamin D3 receptor (Homo sapiens) (UniProt P11473). Description: qHTS assay to identify small molecule antagonists of the vitamin D receptor (VDR) signaling pathway (AID 743223; active = well fitted inhibition curve with a large enough effect in the signal ratio in the repeat runs, not every such curve was filed as active; the % refers to the signal ratio). The method in brief:
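Quantitative HTS in VDR-bla reporter cells stimulated with 1alpha,25-dihydroxyvitamin D3, 3 nM final. Compound exposure 16 h, 37C, 5% CO2. Read-out: beta-lactamase FRET substrate fluorescence, 2 h RT.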

Assay [16] in a line: qHTS assay to identify small molecule antagonists of the peroxisome proliferator-activated receptor gamma (PPARg) signaling pathway - cell viability counter screen (AID 743194). Note: nearly all actives have a fitted effect of over 55% in size. Conditions: Potency: co-treated with 50 nM rosiglitazone unless noted. The method in brief:
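PPARg-UAS-bla HEK293H cells were plated, rested 5 h at 37 C, then treated with compounds plus rosiglitazone (50 nM final) for 17 h at 37 C; viability was then read by CellTiter-Glo luminescence after 30 min at room temperature.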

Assay [17] is described as follows: qHTS assay to identify small molecule antagonists of the farnesoid-X-receptor (FXR) signaling pathway - cell viability counter screen (AID 743221; active = well fitted cell-killing curve with a large enough effect in the repeat runs, not every such curve was filed as active; note: nearly all actives have a fitted effect of over 50% in size). The method in brief: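 Cytotoxicity is taken from ATP luminescence (CellTiter-Glo, 30 min, room temperature) in FXR-bla HEK 293T cells previously incubated 16 h at 37 C with compound and chenodeoxycholic acid at 50 uM final.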

Assay [18] deals with Vitamin D3 receptor (Homo sapiens) (UniProt P11473). As to the kind of experiment: qHTS assay to identify small molecule agonists of the vitamin D receptor (VDR) signaling pathway (AID 743222; calls by dose curve). The method, boiled down:
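VDR-bla cells, 2,000/well; 4 h preincubation 37C; cpd (DMSO) 16 h; LiveBLAzer B/G substrate 2 h RT; fluorescence intensity read.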

The target in assay [19] is Bile acid receptor (Homo sapiens) (UniProt Q96RI1). Description: qHTS assay to identify small molecule agonists of the farnesoid-X-receptor (FXR) signaling pathway (AID 743220; active = well fitted activation curve with a large enough effect in the signal ratio in the repeat runs, not every such curve was filed as active; the % refers to the signal ratio). The method in brief:
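Beta-lactamase reporter under UAS control in GeneBLAzer FXR HEK 293T cells (5000/well) measured with LiveBLAzer FRET substrate after 2 h at room temperature. Compound exposure lasted 16 h at 37C.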
% is set by controls: 0 for no effect and ±100 for the full control effect.

Peroxisome proliferator-activated receptor gamma (Homo sapiens), sequence (P37231 whole entry, looked up): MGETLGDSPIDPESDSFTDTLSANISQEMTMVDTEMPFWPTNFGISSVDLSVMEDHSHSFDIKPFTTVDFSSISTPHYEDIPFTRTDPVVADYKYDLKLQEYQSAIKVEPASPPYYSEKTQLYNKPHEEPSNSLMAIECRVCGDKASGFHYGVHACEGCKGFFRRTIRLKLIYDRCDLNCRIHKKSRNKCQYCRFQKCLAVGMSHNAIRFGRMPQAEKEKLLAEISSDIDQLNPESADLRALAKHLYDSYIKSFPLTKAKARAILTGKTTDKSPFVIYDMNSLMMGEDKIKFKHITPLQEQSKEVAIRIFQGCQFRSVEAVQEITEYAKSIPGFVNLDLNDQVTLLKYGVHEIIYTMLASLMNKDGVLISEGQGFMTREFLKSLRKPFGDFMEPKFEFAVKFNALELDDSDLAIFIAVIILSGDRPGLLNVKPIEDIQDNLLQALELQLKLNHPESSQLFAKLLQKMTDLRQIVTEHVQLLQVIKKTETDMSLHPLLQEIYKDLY
Peroxisome proliferator-activated receptor delta (Homo sapiens), sequence (Q03181 whole entry, looked up): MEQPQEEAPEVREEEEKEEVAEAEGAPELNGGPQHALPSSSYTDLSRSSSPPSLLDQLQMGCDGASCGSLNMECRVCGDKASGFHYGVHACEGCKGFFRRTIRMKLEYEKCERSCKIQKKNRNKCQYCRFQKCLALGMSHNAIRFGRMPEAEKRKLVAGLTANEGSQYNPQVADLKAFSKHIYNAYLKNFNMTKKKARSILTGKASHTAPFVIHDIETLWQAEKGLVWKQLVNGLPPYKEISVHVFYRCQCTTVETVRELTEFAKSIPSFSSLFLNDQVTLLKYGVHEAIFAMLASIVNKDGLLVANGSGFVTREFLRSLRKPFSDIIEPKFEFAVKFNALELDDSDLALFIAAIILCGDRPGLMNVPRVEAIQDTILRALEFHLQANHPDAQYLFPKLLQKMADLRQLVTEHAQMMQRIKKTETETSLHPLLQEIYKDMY
Aryl hydrocarbon receptor (Homo sapiens), sequence (P35869 whole entry, looked up): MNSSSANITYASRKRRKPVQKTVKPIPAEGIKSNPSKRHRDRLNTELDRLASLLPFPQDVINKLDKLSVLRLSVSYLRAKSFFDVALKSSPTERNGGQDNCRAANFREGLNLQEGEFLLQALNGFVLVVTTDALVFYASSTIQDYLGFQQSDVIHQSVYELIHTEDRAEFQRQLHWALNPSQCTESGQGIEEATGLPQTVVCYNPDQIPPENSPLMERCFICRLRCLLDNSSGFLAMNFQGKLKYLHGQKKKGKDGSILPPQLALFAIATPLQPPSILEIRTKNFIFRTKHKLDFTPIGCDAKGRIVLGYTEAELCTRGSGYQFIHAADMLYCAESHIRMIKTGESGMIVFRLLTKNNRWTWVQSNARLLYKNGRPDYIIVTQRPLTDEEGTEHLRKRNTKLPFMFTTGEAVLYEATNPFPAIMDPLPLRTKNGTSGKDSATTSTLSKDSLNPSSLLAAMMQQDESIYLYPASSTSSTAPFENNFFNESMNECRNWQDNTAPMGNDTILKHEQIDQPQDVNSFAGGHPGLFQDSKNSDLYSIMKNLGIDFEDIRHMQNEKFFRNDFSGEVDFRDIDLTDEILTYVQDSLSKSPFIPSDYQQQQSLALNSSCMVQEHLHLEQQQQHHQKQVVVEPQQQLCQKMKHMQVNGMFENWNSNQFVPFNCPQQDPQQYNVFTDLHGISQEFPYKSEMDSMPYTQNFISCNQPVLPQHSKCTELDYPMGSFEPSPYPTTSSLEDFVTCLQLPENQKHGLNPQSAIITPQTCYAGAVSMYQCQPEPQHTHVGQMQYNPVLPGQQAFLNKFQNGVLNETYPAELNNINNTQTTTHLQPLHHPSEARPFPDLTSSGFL
Bile acid receptor (Homo sapiens), sequence (Q96RI1 whole entry, looked up): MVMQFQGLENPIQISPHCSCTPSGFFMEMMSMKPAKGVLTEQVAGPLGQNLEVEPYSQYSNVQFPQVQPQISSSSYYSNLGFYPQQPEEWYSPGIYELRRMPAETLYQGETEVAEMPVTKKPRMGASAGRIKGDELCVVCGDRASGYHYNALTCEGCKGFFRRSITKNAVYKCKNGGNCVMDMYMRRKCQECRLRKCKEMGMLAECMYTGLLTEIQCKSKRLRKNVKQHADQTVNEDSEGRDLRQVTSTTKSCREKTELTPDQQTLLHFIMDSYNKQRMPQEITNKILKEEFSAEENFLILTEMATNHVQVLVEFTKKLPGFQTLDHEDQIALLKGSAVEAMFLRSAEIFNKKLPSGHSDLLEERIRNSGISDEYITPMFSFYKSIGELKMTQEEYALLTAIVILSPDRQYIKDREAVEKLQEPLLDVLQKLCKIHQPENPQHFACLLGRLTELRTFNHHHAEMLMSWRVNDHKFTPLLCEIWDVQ
Vitamin D3 receptor (Homo sapiens), sequence (P11473 whole entry, looked up): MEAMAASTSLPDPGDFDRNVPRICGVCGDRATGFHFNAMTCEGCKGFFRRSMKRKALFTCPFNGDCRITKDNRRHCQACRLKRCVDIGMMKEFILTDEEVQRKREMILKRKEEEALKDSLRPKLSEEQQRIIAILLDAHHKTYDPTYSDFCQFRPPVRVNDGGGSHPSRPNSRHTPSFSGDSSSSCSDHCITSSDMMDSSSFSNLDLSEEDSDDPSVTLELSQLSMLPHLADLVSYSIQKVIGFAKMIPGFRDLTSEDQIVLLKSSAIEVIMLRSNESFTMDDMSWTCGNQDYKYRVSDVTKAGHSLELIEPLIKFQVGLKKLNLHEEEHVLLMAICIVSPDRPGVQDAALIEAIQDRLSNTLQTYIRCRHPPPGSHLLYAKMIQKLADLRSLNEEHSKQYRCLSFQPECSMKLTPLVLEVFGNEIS

Consider `Cc1ccc(C)c2ccccc12`, for which the Potency result in assay [1], in [2], in assay [3], in assay [4], in [5] and in assay [6] was “inactive” each time. In addition, the Potency result in assay [7], in assay [8], in assay [9], in assay [10], in assay [11] and in assay [12] was “inactive” each time. In addition, the Potency entry in [13], in assay [14] and in [15] was “inactive” in each case.

Regarding `CN(C)c1ccc(N)cc1`, the Potency in assay [1] is 66.9 µM (active); in [2], 18.9 µM (active); in [3], 66.9 µM (active). Besides, the Potency entry in assay [4], in assay [16], in assay [6], in assay [7], in assay [8] and in assay [10] was “inactive” throughout. The Potency result in assay [14] and in [17] was “inactive” in each case.

As for `Clc1ccc(C2(Cn3cncn3)OCCO2)c(Cl)c1`, the Potency entry in [1], in assay [2], in assay [3], in assay [16], in assay [6] and in assay [7] was “inactive” throughout. Also, the Potency entry in assay [8], in [9], in assay [10], in assay [11], in [12] and in assay [14] was “inactive” each time. Moreover, the Potency entry in assay [17] was “inactive”.

Take `CC(=O)[O-].CC(=O)[O-].CC(=O)[O-].[Sb+3]`: the activity change, negative = cytotoxicity in assay [1] was 6.01% [at 8.47 µM]; in [16] it was -5.68% [at 5.95 µM, co-treated with 50 nM rosiglitazone]; in assay [7], 4.7% [at 5.95 µM]; in assay [9] it was -20.9% [at 5.95 µM]. Also, the activation is 0.374% [at 8.47 µM] in [2] and -8.79% [at 8.36 µM] in [5]. Further, the viability change, negative = cytotoxic was 5.29% [at 8.47 µM] in assay [3], -9.94% [at 8.36 µM] in assay [6] and -8.28% [at 6.26 µM] in assay [11].

As for `CSC(C)(C)/C=N/O`, the Potency result in assay [1], in [2], in assay [3], in assay [4], in assay [16] and in [6] was “inactive” each time. Besides, the Potency entry in assay [7], in assay [8], in assay [9], in assay [10], in assay [11] and in [12] was “inactive” each time. Also, the Potency entry in assay [14], in assay [17], in assay [18] and in [15] was “inactive” in each case.

For `CNC(=O)CSP(=O)(OC)OC`, the Potency result in [1], in assay [2], in assay [3], in assay [4], in assay [16] and in assay [6] was “inactive” throughout. Besides, the Potency entry in [7], in assay [8], in assay [9], in assay [12], in assay [13] and in assay [14] was “inactive” each time. Moreover, the Potency result in [19] is “inactive”.

Turning to `O=[N+]([O-])c1ccc(CCl)cc1`, the Potency entry in assay [1], in assay [2], in assay [3], in [4], in assay [16] and in [6] was “inactive” in each case. For the same compound, the Potency result in assay [8], in [9], in assay [11], in assay [12], in assay [18] and in assay [15] was “inactive” throughout.

As to `Oc1ccc(Cl)c(Cl)c1`, the Potency entry in [1], in [2], in assay [3], in [4], in [6] and in [7] was “inactive” throughout. The Potency result in [8], in assay [9], in assay [10], in [11], in assay [12] and in assay [14] was “inactive” in each case. The Potency result in assay [17] and in assay [18] was “inactive” throughout.

`CCOP(=S)(OCC)Oc1cc(C)nc(N(CC)CC)n1`: the Potency entry in assay [1], in [3], in assay [4], in assay [16], in assay [6] and in [7] was “inactive” each time. In addition, the Potency entry in [8], in assay [10], in assay [11], in assay [12], in assay [13] and in [18] was “inactive” throughout. Moreover, the Potency result in assay [15] is “inactive”. Moreover, in [2], the Potency is 2.73 µM (active).
